The source made the active and inactive calls. Unless noted, how the calls were made is not given here.
Experiments:
[1] = tested on: Wnt5a (protein binding on small-molecule microarray); assay: small molecules binding Wnt5a protein – biophysical, small-molecule microarray, 635/667 nm fluorescence, primary screen (AID 1142); settings: 635 nm fluorescence, higher = more signal;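 further: fluorescence read at 667 nm with signal to noise per printed feature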
[2] = ATP-based viability of Huh7 replicon cells – cell-based, CellTiter-Glo luminescence, basal, 48 h, cytotoxicity control for HCV replication inhibitor project, primary screen (AID 1143); settings: higher = more signal, called active from +8 up or from −8 down;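 further: Huh7 hepatoma cells carrying a hepatitis C replication reporter with no stimulus; test concentration not given here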
[3] = Pseudomonas biofilm growth suppression – PAO1 strain, BacTiter-Glo luminescence, LB-PBS, primary screen (AID 1144); settings: P. aeruginosa PAO1 biofilm, 12 h, higher = more signal
[4] = basal CRE-LacZ reporter activity in PC12 – cell-based, unstimulated, primary screen (AID 1145); settings: no forskolin, luminescence, 4.5 h, higher = more signal, called active from +8 up or from −8 down
[5] = forskolin-driven CRE-LacZ activity in PC12 – cell-based, CRE-LacZ reporter, forskolin-stimulated, primary screen (AID 1146); settings: luminescence, 4.5 h, higher = more signal, called active from +8 up or from −8 down;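 further: PC12 cells with 6xCRE LacZ reporter stimulated by forskolin 10 µM; beta-galactosidase reporter signal reflecting CREB driven transcription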
[6] = molecular target: Streptavidin (Streptomyces avidinii) (UniProt P22629); assay: compounds binding control protein streptavidin – biophysical, small-molecule microarray, 635/667 nm fluorescence, artefact control for SMM compound annotation, primary screen (AID 1147); settings: higher = more signal;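 further: signal reflects streptavidin binding to arrayed compounds as a control protein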
[7] = probe aInhba binding on compound microarray – biochemical, small-molecule microarray, 635/667 nm fluorescence, primary screen (AID 1148); settings: higher = more signal;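 further: score merges 667nm spot fluorescence with signal-to-noise for antibody binding to printed compounds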
Torsin-1A (Homo sapiens) [8] = molecular target: Torsin-1A (Homo sapiens) (UniProt O14656); assay: TOR1A wild-type binding on microarray – cell lysate, small-molecule microarray, lysate, 635/667 nm, primary screen (AID 1149); settings: COS7 hTOR1A-WT lysate, 635 nm fluorescence, higher = more signal
Torsin-1A (Homo sapiens) [9] = molecular target: Torsin-1A (Homo sapiens) (UniProt O14656); assay: torsin A mutant lysate binding on microarrays – cell lysate, small-molecule microarray, COS7 lysate, 635/667 nm fluorescence, primary screen (AID 1150); settings: COS7 hTOR1A mutant lysate, 635 nm fluorescence, higher = more signal;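 further: score pools 667 nm emission and signal to noise measuring lysate protein binding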
[10] = tested on: Sonic hedgehog protein (Shh); assay: Sonic hedgehog microarray binding compounds – biochemical, small-molecule microarray, 635/667 nm fluorescence, primary screen (AID 1151); settings: 635 nm fluorescence, higher = more signal;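 further: Shh protein binding to compounds spotted on small-molecule microarray slides; score combines spot fluorescence intensity with signal-to-noise across triplicate slides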
[11] = optical density shifts of acrAB sulA E. coli – strain DRC41, OD650, 48 h, E. coli filamentation inducer project, primary screen (AID 1152); settings: higher = more signal, called active from +8 up or from −8 down;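 further: E. coli MC1000 strain DRC41 lacking acrAB efflux pump and sulA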
[12] = probe aLefty1 binding on compound microarray – biochemical, small-molecule microarray, 635/667 nm fluorescence, primary screen (AID 1153); settings: higher = more signal;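 further: score merges spot fluorescence with signal-to-noise ratio from the scanned slide images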
[13] = plasmodial surface anion channel blockers, osmotic lysis – cell-based, P. falciparum Indochina, OD700, 1 h, primary screen (AID 1154); settings: P. falciparum Indochina infected RBC osmotic lysis, higher = more signal, called active from +8 up or from −8 down
[14] = plasmodial surface anion channel blockers, osmotic lysis – cell-based, P. falciparum Indochina, OD700, 2 h, primary screen (AID 1155);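 further: lysis reports solute entry through the parasite surface anion channel PSAC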; settings: P. falciparum Indochina infected erythrocytes, higher = more signal, called active from +8 up or from −8 down
[15] = changes in parasitized red cell lysis, either direction – P. falciparum Indochina, OD700, 3 h, PSAC antagonist project, primary screen (AID 1156); settings: P. falciparum-infected erythrocytes, osmotic lysis, higher = more signal, called active from +8 up or from −8 down
[16] = plasmodial surface anion channel blockers, osmotic lysis – cell-based, P. falciparum Indochina, OD700, 18 h, primary screen (AID 1157); settings: P. falciparum Indochina infected erythrocytes, osmotic lysis OD700, 18 h; higher = more signal, called active from +8 up or from −8 down
[17] = S6 kinase pathway phospho-S6 level changes – cell-based, A549, cytoblot, luminescence, serum-stimulated, primary screen (AID 1158); settings: 5 h, higher = more signal;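 further: serum-stimulated A549 lung adenocarcinoma cells; signal is phosphorylated S6 detected by cytoblot immunostaining with HRP secondary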
[18] = molecular target: NADPH oxidase 2 (Homo sapiens) (UniProt P04839); assay: compounds shifting NOX2 Amplex Red fluorescence – cell-based, HEK293-NOX2, PMA-stimulated, NOX inhibitor project, primary screen (AID 1159); settings: 45 min, higher = more signal, called active from +8 up or from −8 down; further: test concentration not given here
[19] = molecular target: NADPH oxidase 4 (Homo sapiens) (UniProt Q9NPH5); assay: compounds shifting NOX4 Amplex Red fluorescence – cell-based, HEK293-NOX4, tetracycline-induced, NOX inhibitor project, primary screen (AID 1160); settings: HEK293-NOX4, Amplex Red H2O2 fluorescence, 45 min; higher = more signal, called active from +8 up or from −8 down
[20] = molecular target: NADPH oxidase 5 (Homo sapiens) (UniProt Q96PH1); assay: compounds shifting NOX5 Amplex Red fluorescence – cell-based, HEK293-NOX5, NOX inhibitor project, primary screen (AID 1161); settings: HEK293-NOX5, ionomycin, 45 min, higher = more signal
Chain of NADPH oxidase 5 (Homo sapiens) (Q96PH1 whole entry, looked up): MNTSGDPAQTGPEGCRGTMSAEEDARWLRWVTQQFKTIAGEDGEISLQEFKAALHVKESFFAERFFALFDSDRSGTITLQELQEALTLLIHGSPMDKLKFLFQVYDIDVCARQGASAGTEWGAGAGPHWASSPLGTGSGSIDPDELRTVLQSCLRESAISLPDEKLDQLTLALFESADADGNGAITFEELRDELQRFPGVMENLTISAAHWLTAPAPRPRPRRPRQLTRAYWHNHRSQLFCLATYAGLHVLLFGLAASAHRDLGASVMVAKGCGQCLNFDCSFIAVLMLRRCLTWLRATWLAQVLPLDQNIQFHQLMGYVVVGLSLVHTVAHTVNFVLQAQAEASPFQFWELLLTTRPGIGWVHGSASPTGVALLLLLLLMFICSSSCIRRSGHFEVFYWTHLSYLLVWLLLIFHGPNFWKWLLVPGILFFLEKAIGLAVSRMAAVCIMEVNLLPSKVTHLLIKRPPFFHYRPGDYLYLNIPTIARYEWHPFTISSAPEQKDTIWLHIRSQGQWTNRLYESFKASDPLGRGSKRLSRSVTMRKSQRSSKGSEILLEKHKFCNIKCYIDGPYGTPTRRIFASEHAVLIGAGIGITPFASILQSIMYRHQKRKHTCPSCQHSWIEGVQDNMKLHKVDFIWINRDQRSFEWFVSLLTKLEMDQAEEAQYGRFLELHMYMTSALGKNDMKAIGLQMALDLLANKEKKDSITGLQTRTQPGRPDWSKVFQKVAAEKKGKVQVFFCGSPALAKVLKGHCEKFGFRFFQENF

Chain of NADPH oxidase 2 (Homo sapiens) (P04839 whole entry, looked up): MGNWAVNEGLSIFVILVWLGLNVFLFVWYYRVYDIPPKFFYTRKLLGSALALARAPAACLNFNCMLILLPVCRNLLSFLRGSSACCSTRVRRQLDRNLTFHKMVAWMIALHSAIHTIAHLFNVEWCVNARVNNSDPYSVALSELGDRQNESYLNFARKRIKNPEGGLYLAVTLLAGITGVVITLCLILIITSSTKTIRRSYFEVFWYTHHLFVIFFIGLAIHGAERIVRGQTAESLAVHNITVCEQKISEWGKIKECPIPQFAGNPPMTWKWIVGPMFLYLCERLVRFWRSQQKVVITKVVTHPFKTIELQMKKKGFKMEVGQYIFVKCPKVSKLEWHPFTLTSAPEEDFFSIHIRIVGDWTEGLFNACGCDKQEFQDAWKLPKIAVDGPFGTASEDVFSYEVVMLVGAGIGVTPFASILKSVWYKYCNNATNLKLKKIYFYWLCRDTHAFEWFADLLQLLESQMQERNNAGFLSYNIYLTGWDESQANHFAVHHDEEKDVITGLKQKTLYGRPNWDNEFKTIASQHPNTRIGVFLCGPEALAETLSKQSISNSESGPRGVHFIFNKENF
Chain of Streptavidin (Streptomyces avidinii) (P22629 whole entry, looked up): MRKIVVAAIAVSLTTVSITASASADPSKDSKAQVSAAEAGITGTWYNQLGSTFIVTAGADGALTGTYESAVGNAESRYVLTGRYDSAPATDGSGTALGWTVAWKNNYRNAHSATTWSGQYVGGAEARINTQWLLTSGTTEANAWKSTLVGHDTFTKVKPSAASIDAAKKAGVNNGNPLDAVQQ
Chain of NADPH oxidase 4 (Homo sapiens) (Q9NPH5 whole entry, looked up): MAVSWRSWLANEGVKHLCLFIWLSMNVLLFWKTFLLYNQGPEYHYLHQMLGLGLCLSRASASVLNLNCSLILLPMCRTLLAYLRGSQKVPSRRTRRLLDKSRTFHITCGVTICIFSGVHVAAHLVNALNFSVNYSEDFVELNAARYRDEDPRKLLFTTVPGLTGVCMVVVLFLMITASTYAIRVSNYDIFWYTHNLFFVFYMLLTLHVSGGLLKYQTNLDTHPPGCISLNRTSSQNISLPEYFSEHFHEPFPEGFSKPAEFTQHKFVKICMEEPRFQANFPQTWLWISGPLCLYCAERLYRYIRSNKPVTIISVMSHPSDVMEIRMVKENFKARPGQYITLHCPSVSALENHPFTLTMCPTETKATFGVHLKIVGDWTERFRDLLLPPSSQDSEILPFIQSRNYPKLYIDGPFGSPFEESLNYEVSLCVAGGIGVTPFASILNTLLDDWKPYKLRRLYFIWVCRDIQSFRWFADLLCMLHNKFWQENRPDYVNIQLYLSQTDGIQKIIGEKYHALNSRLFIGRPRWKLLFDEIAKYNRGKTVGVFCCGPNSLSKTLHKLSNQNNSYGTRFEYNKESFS
Chain of Torsin-1A (Homo sapiens) (O14656 whole entry, looked up): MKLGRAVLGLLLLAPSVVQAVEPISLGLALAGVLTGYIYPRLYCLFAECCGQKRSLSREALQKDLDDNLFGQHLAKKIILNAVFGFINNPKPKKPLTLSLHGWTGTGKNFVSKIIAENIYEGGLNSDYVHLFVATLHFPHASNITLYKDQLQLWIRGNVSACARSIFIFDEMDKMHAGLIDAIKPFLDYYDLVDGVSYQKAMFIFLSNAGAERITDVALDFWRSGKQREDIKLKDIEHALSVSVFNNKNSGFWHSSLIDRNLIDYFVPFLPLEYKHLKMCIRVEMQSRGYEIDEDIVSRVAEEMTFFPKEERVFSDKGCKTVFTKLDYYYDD

| Compound | composite z-score [1] | z-score [2] | z-score [3] | z-score [4] | z-score [5] | composite z-score [6] | composite z-score [7] | composite z-score (Torsin-1A (Homo sapiens) [8]) | composite z-score (Torsin-1A (Homo sapiens) [9]) | composite z-score [10] | z-score [11] | composite z-score [12] | z-score [13] | z-score [14] | z-score [15] | z-score [16] | z-score [17] | z-score [18] | z-score [19] | z-score [20] |
| --- | --- | --- | --- | --- | --- | --- | --- | --- | --- | --- | --- | --- | --- | --- | --- | --- | --- | --- | --- | --- |
| C=CCN1C(=O)[C@]2(O[C@H](CCO)[C@@H]([Si](C)(C)c3ccc(OC)cc3)[C@@H]2C)c2cc(NC(=O)c3ccc(OC)cc3)ccc21 | 0.211 | -7.99 (inactive) | -0.236 (inactive) | 15.2 (active) | -1.43 (inactive) | 0.535 | 0.0541 | 0.598 | 0.726 | 2.11 | -1.25 (inactive) | 0.0494 | 7.31 (inactive) | 2.69 (inactive) | -0.357 (inactive) | 1.3 (inactive) | -0.309 | -3.97 (inactive) | -0.48 (inactive) | 1.38 |
| CO[C@H]1O[C@H](CO)[C@@H](OC(=O)CCc2ccccc2)[C@H](OC(=O)c2cc3ccccc3[nH]2)[C@H]1OC(=O)c1cc2ccccc2[nH]1 | 0.156 | -5.71 (inactive) | -1.99 (inactive) | -1.28 (inactive) | -1.2 (inactive) | -0.0944 | 0.0391 | 0.71 | 0.913 | 0.832 | 2.71 (inactive) | -0.162 | 2.39 (inactive) | 0.923 (inactive) | -2.27 (inactive) | 1.1 (inactive) | 2.17 | -0.601 (inactive) | 0.0901 (inactive) | 0.855 |
| COCCOC(=O)N1C(=O)[C@@]2(c3cc(C#CC4=CCCCC4)ccc31)[C@H](C(=O)N1CCCCCCC1)[C@H]1C(=O)O[C@H](c3ccccc3)[C@H](c3ccccc3)N1[C@@H]2c1ccc(OCCO)cc1 | 0.636 | -3.96 (inactive) | -0.0896 (inactive) | -0.199 (inactive) | 0.463 (inactive) | 1.29 | 0.515 | 1.04 | 0.877 | 1.25 | -1.1 (inactive) | 1.88 | 4.58 (inactive) | 1.19 (inactive) | -0.26 (inactive) | 0.481 (inactive) | 0.118 | 0.983 (inactive) | 0.567 (inactive) | -0.934 |
| COCCOC(=O)N1C(=O)[C@@]2(c3ccccc31)[C@H](c1ccccc1OCCO)N1[C@H](c3ccccc3)[C@H](c3ccccc3)OC(=O)[C@H]1[C@@H]2C(N)=O | 0.408 | -4.2 (inactive) | -0.0116 (inactive) | 0.272 (inactive) | 1.86 (inactive) | 1.25 | 0.296 | -0.401 | 1.07 | 1.48 | -0.714 (inactive) | 0.221 | 3.59 (inactive) | 1.18 (inactive) | -0.463 (inactive) | 0.689 (inactive) | 0.231 | 1.88 (inactive) | 0.787 (inactive) | 0.212 |
| O=C1O[C@H](c2ccccc2)[C@H](c2ccccc2)N2[C@H]1[C@@H](C(=O)N1CCCCCCC1)[C@]1(C(=O)Nc3ccc(C#CC4(O)CCCCCC4)cc31)[C@H]2c1ccccc1OCCO | 2.32 | -3.52 (inactive) | -0.41 (inactive) | 0.335 (inactive) | -0.0926 (inactive) | 4.02 | 1.97 | 3.75 | 3.55 | 2.09 | -0.0659 (inactive) | 2.87 | 0.707 (inactive) | 0.216 (inactive) | -0.168 (inactive) | 0.614 (inactive) | 0.43 | 0.643 (inactive) | 0.485 (inactive) | 1.56 |
| CCCCCCCCCCC(O)C1C=CC2C(=O)N(C)C(=O)C2N1Nc1cc(OC)c(OC)c(OC)c1 (stereo not given) | -0.131 | -2.56 (inactive) | 0.443 (inactive) | 0.819 (inactive) | -0.212 (inactive) | 0.133 | 0.0086 | -0.534 | 0.0777 | -1.08 | -1.99 (inactive) | 0.166 | 13.6 (active) | 3.42 (inactive) | 0.214 (inactive) | 2.15 (inactive) | -0.635 | -2.1 (inactive) | -4.98 (inactive) | -0.944 |
| CN(C)CCCCNC(=O)[C@H]1C[C@H]2C(=O)N[C@@H](CCCC[N+](C)(C)C)C(=O)N2[C@H]1c1ccc(O)cc1 | 0.0044 | -0.482 (inactive) | 1.04 (inactive) | -1.2 (inactive) | -1.14 (inactive) | -0.202 | -0.179 | 0.278 | 0.97 | 0.719 | 1.67 (inactive) | -0.2 | 1.32 (inactive) | -0.539 (inactive) | -0.27 (inactive) | -1.63 (inactive) | 0.0054 | 0.622 (inactive) | 0.319 (inactive) | 1.31 |
| COc1ccc([Si](C)(C)[C@H]2[C@H](CC(=O)N3CCC[C@H]3CO)O[C@@]3(C(=O)N(Cc4ccc(N5CCC5=O)cc4)c4ccccc43)[C@@H]2C)cc1 | 0.699 | -5.51 (inactive) | 0.0292 (inactive) | 0.18 (inactive) | -0.404 (inactive) | 0.39 | -0.0523 | 1.1 | 0.43 | 1.77 | -0.691 (inactive) | 0.213 | 10 (active) | 1.8 (inactive) | 0.171 (inactive) | 0.746 (inactive) | 0.783 | 1.93 (inactive) | 1.63 (inactive) | 4.56 |
| COC(=O)C(CC#Cc1ccc2c(c1)[C@]1(C(=O)N2)[C@H](c2ccc(OCCO)cc2)N2[C@H](c3ccccc3)[C@H](c3ccccc3)OC(=O)[C@H]2[C@@H]1C(=O)N1CCN(c2ncccn2)CC1)C(=O)OC | 0.419 | -0.339 (inactive) | -0.961 (inactive) | -0.554 (inactive) | 1.27 (inactive) | 0.862 | 0.306 | 0.272 | 0.666 | 1.2 | -0.34 (inactive) | 0.53 | 4.2 (inactive) | 1.62 (inactive) | 0.257 (inactive) | 0.539 (inactive) | -0.454 | 1.46 (inactive) | 1.05 (inactive) | 1.52 |
| CCN(CC)c1ccc(N2CC=CC34O[C@@H]5/C=C\CCC(C)OC(=O)C5[C@H]3C(=O)N(C(C)CO)[C@@H]4C2=O)cc1 (stereo not given in full) | -0.0075 | 0.269 (inactive) | 0.515 (inactive) | 0.87 (inactive) | 0.46 (inactive) | -0.417 | -0.0986 | -0.0697 | -0.116 | 0.808 | 1.23 (inactive) | -0.196 | 0.946 (inactive) | -0.227 (inactive) | 0.987 (inactive) | 0.304 (inactive) | -0.276 | 0.33 (inactive) | -0.619 (inactive) | 1.69 |
